# SSB-PriA inh: inhibitors of Klebsiella pneumoniae PriA binding to SSB C-terminal tail, primary screen, biochemical, AlphaScreen | actives 0.6% (n = 430,000) | AlphaScreen SSBct-PriA binding, biotinylated peptide | AID 1272365, 2023 | PriA–SSB C-terminal tail interaction (Klebsiella pneumoniae) | inhibition, % at 33 µM; in the data active = inhibition mostly above about 37%, no sharp cut-off; inactive = mostly below about 20%;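 note: plate controls were negative control peptide for no effect and reference peptide for full effect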
# DUSP3 inh: VHR1 phosphatase inhibitors, primary screen, biochemical, absorbance, uHTS; AID 1654, 2009; Dual specificity protein phosphatase 3 (Homo sapiens), P51452; actives 0.52% (n = 290,000); recombinant VHR phosphatase, pNPP absorbance; inhibition, % at 13.3 µM; in the data active = inhibition above about 50%
# Target sequence (P51452 whole entry, looked up): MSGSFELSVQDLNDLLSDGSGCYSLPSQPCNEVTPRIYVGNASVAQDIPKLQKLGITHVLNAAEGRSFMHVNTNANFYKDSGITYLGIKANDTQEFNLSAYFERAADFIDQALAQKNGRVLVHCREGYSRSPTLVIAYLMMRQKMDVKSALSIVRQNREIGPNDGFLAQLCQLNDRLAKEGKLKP
# Mtb hypoxia inh: PubChem AID 1159583; actives 0.1% (n = 300,000); M. tuberculosis hypoxia-regulated fluorescent reporter, fluorescence; fluorescence inhibition, % (test concentration not listed); in the data active = fluorescence inhibition mostly above about 23%, no sharp cut-off; inactive = mostly below about 17%
# ugtP null kill: growth inhibition of ugtP-null S. aureus, primary screen, RN4220 ugtP deletion, OD600; 16 h; growth inhibition, % (concentration not given with the values); actives 0.54% (n = 330,000); in the data active = growth inhibition above about 68%;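 note: plate controls were untreated wells for no effect and antibiotic for full effect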
# Sa RN4220 lethal: growth inhibition of S. aureus RN4220, primary screen, OD600. 16 h. inhibition, % (no concentration beside the values). actives 0.33% (n = 330,000). AID 1259311, 2017; in the data active = inhibition above about 85%;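 note: plate controls were untreated cells for no effect and reference antibiotic for full effect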
# PfHsp40 rescue: rescue of yeast from PfHsp40 toxicity, primary screen, S. cerevisiae, ATP luminescence; S. cerevisiae expressing PfHsp40, growth rescue; growth rescue, % at 12.5 µM; actives 0.68% (n = 340,000); AID 504582, 2011; in the data active = growth rescue above about 28%, passing the limit was not always enough;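 note: yeast W303a lacking pdr1 and pdr3 grown in galactose medium; growth measured after three days at 30 °C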
# The depositor's hits bear a star; · = no result given. An excerpt weighted towards active compounds, which were near 1.8% of everything screened.
SMILES,SSB-PriA inh,DUSP3 inh,Mtb hypoxia inh,ugtP null kill,Sa RN4220 lethal,PfHsp40 rescue
CN(C)CCN(C(=O)c1ccc2c(c1)CCCC2)c1nc2cc3c(cc2s1)OCCO3,51*,22,10,6,-4,1
Cc1ccc(S(=O)(=O)NCC2CCC(C(=O)NC3CCCCC3)CC2)cc1 (configuration not stated),-13,58*,8,4,1,1
c1ccc(N=Nc2ccc3cccccc2-3)cc1,51*,·,4,95*,15,7
CC(C)Oc1ccccc1C=NNc1ccccc1[N+](=O)[O-],82*,·,6,-20,-12,·
NC(=Nc1nc(-c2ccccn2)cc2ccccc12)c1ccccn1,2,·,·,·,·,163*
Cc1[nH][nH]c(=O)c1C(c1c(C)[nH][nH]c1=O)c1cn(Cc2cccc3ccccc23)c2ccccc12,11,21,·,94*,50,0
O=[N+]([O-])c1ccc(C=NNc2nc(-c3ccccc3)c3cc(Br)ccc3n2)o1,-10,·,·,·,·,·
COc1ccc(NC(=O)N2c3ccc(OC)cc3C(C)=CC2(C)C)cc1,54*,-8,0,5,-3,0
CN(Cc1cn(C)c2ccccc12)C(=S)Nc1cc(F)cc(F)c1,15,1,-4,0,-4,57*
Nc1cc2cccnc2c2ncccc12,152*,·,·,·,·,·
Cc1ccc2nc(-c3ccc(NS(=O)(=O)Cc4noc5ccccc45)cc3)sc2c1,-4,·,·,·,·,·
CC(=O)N1CCc2c(sc(NC(=O)c3ccc([N+](=O)[O-])o3)c2C#N)C1,0,18,40*,90*,16,1
CCOc1cccc(C=NNC(=O)c2cccnc2)c1O,2,·,6,6,-2,·
Cc1cc(C(=O)NN=Cc2c(C)nn(-c3ccccc3)c2C)c(C)o1,·,·,-1,4,-2,·
O=C(c1ccc2c(c1)OCO2)N1CCN(c2cc(-n3cncn3)ncn2)CC1,0,·,·,·,·,·
Oc1c(Br)cc(C=Nc2ccc3nc(-c4ccccc4)[nH]c3c2)c(O)c1Br,21,-2,·,·,·,0
O=C(COC(=O)c1ccc([N+](=O)[O-])o1)Nc1ncc(Cl)cc1Cl,-6,·,·,·,·,49*
O=[N+]([O-])c1ccc(S(=O)Cc2ccccc2)c([N+](=O)[O-])c1 (configuration not stated),-7,·,·,·,·,253*
CS(=O)(=O)c1ccccc1-c1nnc(NC(=O)c2sc3ccccc3c2Cl)o1,-5,·,·,·,·,·
C=CCNC(=O)C1CCN(c2ccc(S(=O)(=O)N3CCOCC3)cc2Cl)CC1,9,16,9,4,2,1
O=C(NCc1ccc2c(c1)OCO2)C(=O)NCC1(c2cccs2)CCCC1,-9,·,·,·,·,·
COc1cc(OC)c2c(-c3ccccc3)cc(=O)oc2c1C(CC(=O)N1CCN(c2ccccc2)CC1)c1ccc(N(C)C)cc1 (configuration not stated),32,6,2,-13,29,-1
CC(=O)Nc1ccc(NC(=O)CSc2ccc(-c3ccccn3)nn2)cc1,47,·,·,·,·,·
CNC(=S)N/N=C(\C)c1ccccc1,·,22,·,·,·,1
Cc1cccc(COC(=O)CCCNC(=O)c2ccc(Cl)cc2)c1,-8,·,4,3,3,77*
SMILES,SSB-PriA inh,DUSP3 inh,Mtb hypoxia inh,ugtP null kill,Sa RN4220 lethal,PfHsp40 rescue
CC(=O)Nc1ccc(OC[C@@H](O)CN(c2ccc(Br)cc2)S(C)(=O)=O)cc1,0,·,·,·,·,·
CSc1nc2c(cc1C#N)CCC2,-3,-11,17,9,5,3
Cc1cccc(OCCNc2cc(N3CCN(C)CC3)ccc2[N+](=O)[O-])c1,6,-1,10,2,-1,1
COc1cccc(-c2nnc(NC(=O)c3ccccc3Br)o2)c1,-15,3,5,11,9,0
CC(NC(=O)NC(=O)c1cccc(Cl)c1)c1ccccc1 (configuration not stated),8,-5,2,-15,1,-1
CC(C)Sc1ccc(CC(=O)NC[C@@](C)(O)Cc2ccco2)cc1,-17,·,·,·,·,·
O=C(Cn1ccc2ccccc21)N1CCc2ncncc2C1,2,·,·,·,·,·
COc1cc(CCc2ccccc2)c(C(=O)O)c(O)c1CC=C(C)C,-8,·,·,·,·,6
Cc1ccc(NC(=O)C(=O)NCc2cccs2)c([N+](=O)[O-])c1,56*,·,·,·,·,·
COC(=O)c1oc2ccc(Br)cc2c1NC(=O)CCN1CCOCC1,-8,15,-3,-8,2,0
CN(O)C=c1ccc2c(n1)C(=O)C=CC=2,95*,·,·,·,·,·
c1ccc2c(c1)cc1ccc3cccc4ccc2c1c34,-8,·,11,44,-8,-1
O=C(CSC1CCCC1)N1CCN(C(=O)c2cnn3ccccc23)CC1,4,·,·,·,·,·
CC(C)(C)c1ccc(OCc2ccc(C(=O)NN=Cc3ccc(O)c(O)c3)cc2)cc1,-6,·,10,94*,47,·
O=S(=O)(Nc1ccccc1O)c1ccc(-c2ccccc2)cc1,11,28,14,-11,13,-2
Cc1ccc(S(=O)(=O)N2CCN(c3ncnc4scc(-c5ccc(F)cc5)c34)CC2)cc1,0,·,6,99*,98*,2
NC(N)=NS(=O)(=O)c1ccc(NC(=S)NC(=O)/C=C/c2cccs2)cc1,-9,28,10,85*,3,-1
O=C(NCc1ccccn1)Nc1ccccc1C(F)(F)F,-9,6,6,-4,2,-1
CC1CCc2[nH]c3ccc(C(=O)O)cc3c2C1 (configuration not stated),-20,16,-3,-4,5,3
CN1CCN(c2ccc(NC(=S)NC(=O)/C=C/c3ccco3)cc2)CC1,5,7,10,89*,0,-1
O=C(NCc1ccccn1)C(=O)NCC1OCCCN1S(=O)(=O)c1ccc(F)cc1 (configuration not stated),-1,10,11,17,4,-1
COc1cc(OC)c2c(-c3ccccc3)cc(=O)oc2c1C(CC(=O)N1CCOCC1)c1ccc(N(C)C)cc1 (configuration not stated),42*,26,21,1,2,-1
COCc1ccc(CN2CCC(N3CCC(C(=O)N4CCCC4)CC3)CC2)o1,0,52*,·,·,·,0
CCCNC(=O)c1ccc2c(=O)c(O)c(C)[nH]c2c1,5,22,6,2,7,1
O=[N+]([O-])c1ccc(Nc2c([N+](=O)[O-])ccc3c2=NC2(CCCCC2)N=3)cc1,90*,·,·,·,·,·
CC(NCc1cccc(Cl)c1Cl)C(O)c1ccccc1 (configuration not stated),116*,1,11,3,4,0
Cc1ccn(CC(=O)N/N=C/c2cc([N+](=O)[O-])ccc2O)n1,·,-1,·,·,·,-2

# Assay outcomes: PubChem BioAssay, several laboratories
